Values without a mark were called inactive.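 Rule for the calls, unless noted: active = inhibition of the reporter signal at or above 50%; inactive = inhibition below 50%.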
Experiment: inhibitors of Sendai virus-induced IRF3 signaling, primary screen, TLR/RLR signaling modifier project, cell-based, Sendai virus stimulus, luciferase, 10K MLSCN set (AID 602276;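 active = inhibition at or above 50% at 10 µM; inactive = inhibition below 50%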;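 note: firefly luciferase from ISG56 promoter only with Renilla not read in this screen; 0% = Sendai virus plus DMSO and 100% = medium plus DMSO without virus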)
Conditions: HEK293 RL24 IRF3 luciferase reporter, at 10 µM, active compounds read high

Structure (SMILES) | inhibition
COC(=O)c1cncn1C(C)c1ccccc1 (stereo not given) | -53.9%
CCCNS(=O)(=O)c1ccc(OCC(=O)N2CCN(Cc3ccccc3)CC2)cc1 | -3.33%
COC(=O)CC1(Cc2ccccc2)C(=O)NC(=O)NC1=O | 17.2%
COc1ccc(CC[n+]2cc(/N=C(\C)[O-])on2)cc1OC | 7.77%
CC1(C)C(c2ccccc2)=NC(c2cccnc2)N1O (stereo not given) | 14.6%

Experiment: inhibitors of poly I:C-induced TLR3 signaling, primary screen, cell-based, poly I:C stimulus, luciferase, 10K MLSCN set (AID 602277)
Conditions: HEK293-TLR3 RL24 IRF3 luciferase reporter, at 10 µM, active compounds read high

Structure (SMILES) | inhibition
COC(=O)c1cncn1C(C)c1ccccc1 (stereo not given) | 13.1%
CCCNS(=O)(=O)c1ccc(OCC(=O)N2CCN(Cc3ccccc3)CC2)cc1 | -4.45%
COC(=O)CC1(Cc2ccccc2)C(=O)NC(=O)NC1=O | 21.5%
COc1ccc(CC[n+]2cc(/N=C(\C)[O-])on2)cc1OC | 25.3%
CC1(C)C(c2ccccc2)=NC(c2cccnc2)N1O (stereo not given) | 25.5%

From PubChem BioAssay
